From PubChem BioAssay
D3 antag: qHTS of D3 Dopamine Receptor Antagonist: qHTS; D(3) dopamine receptor (Homo sapiens), P35462; D3R cells, DiscoveRx beta-arrestin luminescence, antagonist mode; active compounds read low; max response, negative = inhibition, %; hit rate 2.5% among 360,000; AID 652054, 2013; in the data active = max response below about -50%; inconclusive = no clear call, values can overlap the other calls
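Cells expressing the human receptor were seeded at 1500 cells/well, incubated overnight at 37 degrees C in 5% CO2, then exposed to library compounds with dopamine controls for 90 minutes at 37 degrees C before luminescent detection.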
Integrin act MD: qHTS for Activators of Integrin-Mediated Alleviation for Muscular Dystrophy; alpha7betagal myoblasts, beta-gal FDG fluorescence, 48 h; Potency, µM (titrated, usually from 38.3 µM), usual class: activators; hit rate 0.064% among 350,000; AID 624291, 2012; also: nearly all actives have a fitted effect of over 60% in size
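alpha7betagal+/- myoblasts (passage 13, 250/well) treated 48 h at 37C with compounds at 1:260 dilution of DMSO stock. Lysed, then beta-galactosidase activity read as FDG fluorescence (ex 480/em 540) after 30 min, with pre-read for autofluorescence.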
IDH1 R132H inh: qHTS for Inhibitors of mutant isocitrate dehydrogenase 1 (IDH1): qHTS; Isocitrate dehydrogenase [NADP] cytoplasmic (Homo sapiens), O75874; IDH1-R132H enzyme, NADPH consumption, diaphorase/resazurin fluorescence; Potency, µM (highest dose often 76.6 µM), usual class: inhibitors; hit rate 0.093% among 390,000; AID 602179, 2012; also: nearly all actives have a fitted effect of over 65% in size
Target sequence (O75874 whole entry R132H, stated change not applied): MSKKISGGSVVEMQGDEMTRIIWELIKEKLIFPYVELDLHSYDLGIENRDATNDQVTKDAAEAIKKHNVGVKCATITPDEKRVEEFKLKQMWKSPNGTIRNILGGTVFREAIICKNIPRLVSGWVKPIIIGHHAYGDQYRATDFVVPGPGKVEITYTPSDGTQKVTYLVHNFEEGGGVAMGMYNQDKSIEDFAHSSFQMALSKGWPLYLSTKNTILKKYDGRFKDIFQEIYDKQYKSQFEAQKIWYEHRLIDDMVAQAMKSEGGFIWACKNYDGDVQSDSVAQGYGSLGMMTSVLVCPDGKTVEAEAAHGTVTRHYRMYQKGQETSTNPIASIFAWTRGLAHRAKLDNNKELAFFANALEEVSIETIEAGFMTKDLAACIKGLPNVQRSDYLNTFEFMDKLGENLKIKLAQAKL
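IDH1-R132H (0.5 ug/mL) preincubated 30 min with compound, then NADPH (0.016 mM) and alpha-KG (2 mM) added; 80 min at RT, pH 7.5. Remaining NADPH coupled via diaphorase/resazurin to fluorescence (540/590 nm); concentration-response curves normalized to no-enzyme control.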
D3 ag: qHTS of D3 Dopamine Receptor Agonist: qHTS. AID 652048, 2013. hit rate 0.58% among 410,000. D3R DiscoveRx beta-arrestin cells, luminescence, 90 min. max activation, %. D(3) dopamine receptor (Homo sapiens), P35462; in the data active = max activation above about 30%
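Cells at 1500/well, incubated overnight, then treated with pinned compounds (dopamine as control) for 90 min at 37 degrees C. DiscoveRx reagent added for 30 - 60 minutes at room temperature; luminescence read.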
B2AR arrestin: qHTS assay of beta-arrestin-biased ligands of beta2-adrenergic receptor; beta-arrestin recruitment to beta2AR, cell-based reporter; Potency, µM (highest dose often 46.1 µM), actives largely listed as activators; Beta-2 adrenergic receptor (Homo sapiens), P07550; hit rate 0.02% among 330,000; also: nearly all actives have a fitted effect of over 65% in size
Numbers stand for hits; ! = a repeat was not active; [ ] = remark or other dose. Shown are actives, neighbours in structure and some others; about 2.9% of the full set was active somewhere. Unless noted, calls follow the shape of the dose curve; as a rule, active = well fitted curve in the direction sought with a large enough effect; inconclusive = small, poorly fitted or top-dose-only effect, or another doubt; inactive = no such curve, though single readings can be large; an effect the other way counts as inactive or inconclusive.

Oc1c(C(c2ccccn2)N2CCC(Cc3ccccc3)CC2)cc(Cl)c2cccnc12 (configuration not stated) was read as D3 antag -111.9, Integrin act MD inactive, IDH1 R132H inh inactive, D3 ag inactive and B2AR arrestin inconclusive.
`CC(C)(C)c1ccc(S(=O)(=O)N(CCCN2CCOCC2)Cc2cccs2)cc1` gave D3 antag -67, Integrin act MD inactive, IDH1 R132H inh inactive, D3 ag inactive and B2AR arrestin inactive.
`Cc1nn2c(=O)cc(COC(=O)c3ccc(NC(=O)c4ccc(C(C)(C)C)cc4)cc3)nc2s1` gave IDH1 R132H inh inactive and D3 ag inactive.
`COc1cc(Cl)ccc1OC1(C)CCN(Cc2cccc(OC)c2OC)C1` (configuration not stated) gave D3 antag -61 and D3 ag inactive.
Screening CN(C(=O)COc1ccc(-c2nnco2)cc1)C1CCS(=O)(=O)C1 (configuration not stated) returned D3 antag inactive, Integrin act MD inactive, IDH1 R132H inh inactive, D3 ag inactive and B2AR arrestin inactive.
For COc1ccc(C(=O)N2CCN(C3CCCCC3)CC2)c(OC)c1 the results were D3 antag -85.7, Integrin act MD inactive, IDH1 R132H inh inactive, D3 ag inactive and B2AR arrestin inactive.
`CN(Cc1ccccc1)Cc1c[nH]c2ccccc12` gave D3 antag -82.0, Integrin act MD inactive, IDH1 R132H inh inactive, D3 ag inactive and B2AR arrestin inactive.
`CCOc1ccc(NC(=O)CC2C(=O)N(c3cccc(C)c3)C(=O)N2CCC2=CCCCC2)cc1` (configuration not stated) gave IDH1 R132H inh inactive and D3 ag inactive.
For O=C(NC1CCCCC1)C(c1ccnc2ccccc12)n1c(=O)c(-c2cc3ccccc3[nH]2)nc2ccccc21 (configuration not stated) the results were D3 antag inactive and D3 ag inactive.
CCOC(=O)C1=C(c2ccccc2)N=c2sc(=Cc3cc(OC)c(OC)c(OC)c3)c(=O)n2C1c1cccs1 (configuration not stated) was read as D3 antag inactive and D3 ag inactive.
For COc1ccc2[nH]c3c(=O)n(CCCCC(=O)NCCN4CCCC4)c(=S)[nH]c3c2c1 the results were D3 antag -96, Integrin act MD inactive, IDH1 R132H inh inactive, D3 ag inactive and B2AR arrestin inactive.
Cc1ccc(-n2c(-c3ccccc3)c[nH]c2=S)cc1 was read as D3 antag inactive, Integrin act MD inactive, IDH1 R132H inh inactive, D3 ag 40.7 and B2AR arrestin inactive.
For COc1ccc(C)cc1NC(=O)C1CCC(CNS(=O)(=O)c2ccc3c(c2)CCCC(=O)N3)CC1 (configuration not stated) the results were IDH1 R132H inh inactive and D3 ag inactive.
COc1cccc(C2C(C(=O)Nc3ccccc3OC)=C(C)Nc3nc4ccccc4n32)c1 (configuration not stated) was read as IDH1 R132H inh inactive and D3 ag inactive.
O=C1C=CC2(O[C@H](c3ccccc3)[C@@H](c3ccccc3)O2)[C@H](Sc2ccccc2O)C1 was read as D3 antag -118, Integrin act MD inactive, IDH1 R132H inh inactive and D3 ag inactive.
Screening CN(C)S(=O)(=O)c1cccc(N=C2NN=C(c3ccccc3)CS2)c1 returned D3 antag inactive, Integrin act MD inactive, IDH1 R132H inh 40µM, D3 ag inactive and B2AR arrestin inactive.
`CCOC(=O)C1CC(c2ccccc2)=NN1c1ccccc1` (configuration not stated) gave D3 antag inactive, Integrin act MD inactive, IDH1 R132H inh inactive and D3 ag inactive.
Screening CC(C)(C)C(=O)OCOC(=O)[C@@H]1N2C(=O)[C@@H](N=CN3CCCCCC3)[C@H]2SC1(C)C returned D3 antag inactive, IDH1 R132H inh inactive, D3 ag 32! and B2AR arrestin inactive.
CCOC(=O)c1sc2nc(C)nc(NCc3ccccc3OC)c2c1C was read as D3 antag inactive, Integrin act MD inactive, IDH1 R132H inh inactive, D3 ag 33 and B2AR arrestin inactive.
O=C(O)COc1ccc(/C=N/Nc2nc(Nc3ccccc3)nc(N3CCCCC3)n2)cc1 was read as D3 antag -50, Integrin act MD inactive, IDH1 R132H inh inactive, D3 ag inactive and B2AR arrestin inactive.
For Cc1cc(F)ccc1-c1cc(C(=O)Nc2ccc(F)cc2)[nH]n1 the results were D3 antag -58 and D3 ag inactive.
For CCOc1ccccc1OCCNC1CCCC1 the results were D3 antag -106, Integrin act MD inactive, IDH1 R132H inh inactive, D3 ag inactive and B2AR arrestin inactive.
NNC(=O)c1ccccc1CO was read as D3 antag inactive, Integrin act MD inactive, IDH1 R132H inh inactive and D3 ag 34.
`COc1ccc(Cl)cc1C(=O)OCC(=O)NC1CCCC(C)C1C` (configuration not stated) gave D3 antag inactive, Integrin act MD inactive, IDH1 R132H inh inactive, D3 ag inactive and B2AR arrestin inactive.
For Cc1cccc(C(=O)NCCc2nnc(SCC(=O)Nc3cccc(C(=O)O)c3)n2C)c1 the results were D3 antag inactive, Integrin act MD inactive, IDH1 R132H inh inactive, D3 ag inactive and B2AR arrestin inactive.
`CCn1cc2nc(SCc3cccc(OC)c3)n(Cc3ccc(Cl)cc3)c(=O)c2n1` gave IDH1 R132H inh inactive and D3 ag inactive.
`COc1cc(C(=O)CC2(O)C(=O)N(Cc3ccccc3Cl)c3ccccc32)cc(OC)c1OC` (configuration not stated) gave IDH1 R132H inh inactive and D3 ag inactive.
CC(C)N(C(=O)Cn1cc(S(=O)(=O)Cc2ccc(C(F)(F)F)cc2)c2ccccc21)C(C)C was read as IDH1 R132H inh inactive and D3 ag inactive.
Screening Cc1ccc2nc(-c3ccc(NC(=O)CN4CCN(C(=O)c5ccco5)CC4)cc3)sc2c1 returned D3 antag inactive, Integrin act MD inactive, IDH1 R132H inh inactive, D3 ag 36 and B2AR arrestin inactive.
For C=CC[n+]1c(-c2ccc(C)cc2)csc1Nc1c(C)n(C)n(-c2ccccc2)c1=O the results were D3 antag inactive, Integrin act MD inactive, IDH1 R132H inh inactive, D3 ag inactive and B2AR arrestin inactive.
